# Screening data as filed in PubChem.
# aSyn UTR inh = MLPCN primary screen, SNCA 5' untranslated region; inhibition, % (tested at 7.5 µM); 0.82% of 300,000 active; alpha-synuclein 5'UTR reporter, inhibitor activity; in the data active = inhibition above about 60%;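 also: H4 neuroglioblastoma cells stably carrying SNCA 5'UTR luciferase fusion; 0% = DMSO wells and 100% = positive control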
# KLF5 inhibitor = inhibitors of KLF5 expression. DLD-1 KLF5 promoter-luciferase reporter, luminescence. inhibition, % at 5 µM. 0.23% of 290,000 active. AID 1700;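 active = inhibition above a per-plate limit of that plate's mean compound inhibition plus 3 SD, cut at about 60% in these data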;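 also: 0% = DMSO wells and 100% = LY294002 at 200 µM; higher means less KLF5 promoter-driven luciferase light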
# Mdm2 MdmX PPI = human Mdm2/MdmX binding inhibition; O15151+Q00987; SaOS-2 split-luciferase Mdm2/MdmX complementation, luminescence; inhibition, % at 8 µM; 3% of 330,000 active; AID 485346;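 active = inhibition of at least 50% at 8 µM in the primary screen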
# 697 NFkB inh = lowers PMA/ionomycin-induced NF-kB signal in 697 B cells; 697 B-cell NF-kB luciferase reporter, 16 h; inhibition, % at 4 µM; 0.33% of 330,000 active; AID 435022; in the data active = inhibition above about 35%
# Gli-Sufu antag = antagonists of Gli-Sufu signaling | Sufu-KO-LIGHT fibroblasts, Gli luciferase reporter luminescence | inhibition, % at 5 µM | 0.74% of 340,000 active | AID 588413;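 active = inhibition above about 55%, limit read from the data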;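 also: 0% = DMSO-treated cells and 100% = wells with medium but no cells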
# Jurkat NFkB inh = inhibitors of the PMA/ionomycin-induced NF-kB reporter in Jurkat cells; 0.53% of 330,000 active; AID 435003; inhibition, % at 4 µM; PMA/ionomycin-induced NF-kB luciferase reporter, luminescence; in the data active = inhibition above about 50%
# Starred values were filed as active, the others as inactive; nt = no result shown. Most compounds without a hit are left out; they make up all but 4.1% or so of the library.
SMILES,aSyn UTR inh,KLF5 inhibitor,Mdm2 MdmX PPI,697 NFkB inh,Gli-Sufu antag,Jurkat NFkB inh
CCN(C(=O)CCc1nnc2ccc(NCc3ccco3)nn12)c1ccccc1,25.6,-16.6,17.9,-33.3,-12.6,9.6
CCCOc1ccc(C(=O)N(CC(C)C)c2c(N)n(Cc3ccccc3)c(=O)[nH]c2=O)cc1,12.5,nt,-3.3,7.4,-6.0,4.0
COc1ccccc1-c1nc(-c2ccccn2)no1,76.5*,-11.4,29.0,-96.3,-26.9,-27.7
CC1c2cc3c(cc2CCN1S(=O)(=O)c1ccccc1)OCCCO3 (stereo not given),4.4,-28.5,8.2,-1.4,2.8,-6.4
Cc1ccc(CSc2nnc(SCC(=O)N/N=C/c3ccccc3OCC(=O)O)s2)cc1,61.7*,-9.1,-1.8,19.5,-33.9,-52.4
Cc1cc2ncc(-c3ncc(C(F)(F)F)cc3Cl)cn2n1,65.4*,-104.9,-33.4,-86.8,-12.6,-95.7
O=C(N/N=C/c1sc2ccccc2c1O)c1cccc2ccccc12,91.6*,-9.6,nt,nt,25.1,nt
O=C(Nc1nc2cc3c(cc2s1)OCO3)c1ccco1,79.8*,-28.0,nt,nt,-29.2,nt
Cc1ccccc1-c1nc(-c2ccccn2)no1,95.0*,9.9,-28.5,-134.0,-36.0,-42.1
COc1ccc(-c2ccc(CO)o2)cc1N,-81.9,-44.3,-6.2,-10.5,-20.7,-8.0
Cc1ccc(C2(C)NC(=O)N(CC(=O)Nc3ccccc3C(=O)NC3CCCC3)C2=O)cc1 (stereo not given),1.1,nt,-3.6,-0.1,0.7,7.9
CC(=O)Oc1ccc2c(=O)c(Oc3ccccc3)coc2c1OC(C)=O,-0.9,-50.8,-17.7,-12.0,1.8,13.7
O=C(NC1CC1)C1CCN(C2CCN(C(=O)/C=C/c3ccc(F)cc3)CC2)CC1,-3.4,-12.6,6.3,-1.5,0.8,3.6
Cc1ccc2[nH]c3c(N4CCN(Cc5ccc6c(c5)OCO6)CC4)ncnc3c2c1,nt,-12.0,nt,nt,nt,nt
C=CCn1c(SCC(=O)Nc2ccccc2C)nc(O)cc1=O,5.6,-37.3,2.0,7.9,29.5,3.5
O=C(OCCN1C(=O)c2cccc3c(N4CCOCC4)ccc(c23)C1=O)c1ccc(Cl)cc1Cl,99.1*,-11.3,nt,nt,16.8,nt
O=[N+]([O-])/C=C/c1cn(Cc2ccc(Cl)cc2)c2ccccc12,64.9*,1.2,26.2,-2.1,-7.2,5.1
CCn1c(Cc2ccc(OC)cc2)nnc1SCc1nc2ccccc2c(=O)[nH]1,-3.0,-38.2,15.6,4.7,-6.8,-3.1
O=C(c1cc([N+](=O)[O-])ccc1N1CCCCC1)N1CCc2ccccc21,81.2*,-7.5,45.3,-23.9,-9.2,49.2
COc1ccc(C(C(=O)NC2CCCC2)N(Cc2cccnc2)C(=O)Cc2cccs2)c(OC)c1 (stereo not given),-10.5,-16.1,-2.1,-0.2,14.7,5.7
CN1CCN(/N=C/c2ccc(N(c3ccccc3)c3ccccc3)cc2)CC1,70.6*,-18.6,28.6,-32.4,-8.0,-12.1
OCC1(Cc2ccccc2F)CCCN(Cc2c(F)ccc(F)c2F)C1 (stereo not given),17.5,-6.8,10.9,-10.5,27.1,-13.7
Cc1ccc(-c2nc3ccccc3o2)cc1NC(=O)Cc1cccs1,-2.2,-39.8,21.6,6.0,-2.9,7.3
O=C(Cc1ccc(Cl)cc1Cl)OCC(=O)c1ccc[nH]1,1.8,0.9,2.1,-10.2,8.0,-14.2
COc1ccccc1CCNC(=O)CNC(=O)Cc1cccc2ccccc12,14.7,-12.4,11.4,-5.4,1.5,9.9
SMILES,aSyn UTR inh,KLF5 inhibitor,Mdm2 MdmX PPI,697 NFkB inh,Gli-Sufu antag,Jurkat NFkB inh
Nc1ccc(C(=O)N/N=C/c2cn(Cc3cccc(F)c3)c3ccccc23)cc1,69.8*,-28.1,9.6,27.8,5.8,14.7
COc1ccc(C(=O)/C=C/C(=O)N(CC(=O)NC2CCCCC2)Cc2cccs2)c(O)c1,70.6*,14.8,30.5,11.1,7.5,-1.1
O=C(N/N=C/c1ccccc1Cl)c1n[nH]c2c1CCCC2,83.5*,-79.5,37.8,-17.7,0.7,6.7
COc1cccc(-n2c(=O)n(Cc3ccccc3)c(=O)c3[nH]cnc32)c1C,-7.7,0.3,8.9,14.2,3.5,1.9
CCC(CC)NC(=O)c1cc2c(C)nn(Cc3ccccc3Cl)c2s1,70.5*,-16.4,15.5,30.4,-0.4,2.0
CCN(c1ccccc1)c1nc(Cl)nc2c1cnn2C,nt,nt,nt,nt,1.1,nt
Cc1ccc(CSc2nnc(SCC(=O)N/N=C/c3ccc(C(=O)O)cc3)s2)cc1,69.5*,-5.3,1.3,27.5,-19.5,-26.3
CCOc1ccccc1N1CC(C(=O)NCCOc2ccccc2OC)CC1=O (stereo not given),8.7,1.7,3.0,-5.8,-6.1,4.2
O=C(Nc1cc2ccccc2oc1=O)c1ccccc1,73.7*,-127.5,-7.8,-168.9,-29.0,-48.9
CC(=O)C1=C(c2ccccc2)NC(=O)NC1c1cccs1 (stereo not given),3.1,-7.1,18.8,3.6,-2.3,-11.9
O=C(O)CCSc1nnc(-c2ccc3c(c2)OCO3)o1,66.7*,2.3,14.9,16.6,14.8,-2.9
CC12CC3CC(C)(C1)CC(C(=O)Nc1nncs1)(C3)C2,3.0,-24.1,4.2,-16.1,21.0,9.3
Cc1ccc(-c2cc(C(=O)N/N=C/c3c(C)nn(-c4ccccc4)c3C)[nH]n2)cc1,66.1*,-6.9,nt,nt,nt,nt
C/C(=N/NC(=O)c1cc(C2CC2)[nH]n1)c1cccs1,84.3*,-45.6,-36.4,-48.7,-31.2,-13.2
CCN=C1S/C(=C\c2ccc(O)c(OCC)c2)C(=O)N1CC,68.2*,-18.4,0.4,-10.2,-23.1,-3.4
Cn1cc(/C=C/c2cc[n+](C)cc2)c2cc(Cl)ccc21,63.8*,18.8,nt,nt,40.0,nt
COc1ccc(C2=C(C=O)Cc3ccccc3O2)cc1,98.0*,nt,40.1,8.2,-10.4,-3.6
NC(=O)C1CCN(Cc2nc3cc(C(F)(F)F)ccc3c(=O)[nH]2)CC1,-1.0,-24.5,-1.9,14.6,-21.2,7.4
CCOC(=O)c1c(C)[nH]c(C)c1C(=O)COC(=O)/C=C/c1cccc(F)c1,-19.8,19.4,nt,nt,-3.9,nt
Cn1c(O)c(N=NC(=S)Nc2ccccc2F)c2cc(S(=O)(=O)N3CCOCC3)ccc21,94.9*,-5.9,nt,nt,37.8,nt
O=C(O)C[C@H](O)C[C@H](O)/C=C/c1c(C2CC2)nc2ccccc2c1-c1ccc(F)cc1,103.7*,nt,nt,nt,nt,nt
CCOc1ccc(C(=O)Oc2ccc(NC(C)=O)cc2)cc1,79.9*,-2.6,6.5,0.4,nt,-8.3
FC(F)(F)c1nnc2c(Sc3ccccn3)nc3ccccc3n12,-13.1,-8.5,49.2,-84.9,-9.6,-21.7
CCCCOc1ccc(/C=C/C(=O)OCC(=O)NC(=O)NCC(C)C)cc1OCC,-8.9,5.8,3.4,-4.0,24.7,4.6
CN1CCN(Cc2cccc(Oc3ccccc3)c2)CC1,46.8,-3.4,-11.5,-15.5,5.5,-13.8
O=C(NCCS(=O)(=O)N1CCN(c2ccc(F)cc2)CC1)c1ccc(Br)o1,127.2*,-16.6,11.6,-6.1,-1.8,2.4
CCOC(=O)COc1ccc2ccccc2c1/C=C/[N+](=O)[O-],3.3,-5.6,nt,nt,-2.2,nt
